Test systems include NCI-H23 lung; NCI-H322M lung; HOP-62 NSCLC; HOP-92 NSCLC; NCI-H522 lung; A549/ATCC NSCLC; 786-0 renal; COLO 205 colon; DU-145 prostate; K-562 leukemia; MALME-3M melanoma; MDA-MB-231 breast; RXF 393 renal; SF-268 CNS; SF-295 CNS; SF-539 CNS; UACC-257 melanoma; M14 melanoma; NCI-H226 lung; NCI-H460 lung.
Common to all, as to assay: NCI-60 one-dose screen, 48 h (100 = growth as untreated, 0 = no growth, -100 = all killed)
What all share (details): 10 µM unless noted

The structures appear in SMILES notation. Where “and” joins values, the source holds several entries; their conditions need not be identical. Equal values may be shown once. The panel holds about 83,000 compounds, 20% with a hit somewhere; the sample as a whole holds those more often.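 Percent growth is the endpoint: 0 to 100 indicates growth inhibition (40 means 60% inhibition), 0 means no net growth, and negative values indicate cell death.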 Unmarked numbers belong to inactive results. Calls of active or inactive are those of the source. Rule for the calls: active = growth percent below 10; inactive = the rest.

`CC(=O)C(N)Cc1ccccc1` (stereo unspecified): the growth is 98.3% with NCI-H23 lung; 106% in the test with NCI-H322M lung; 85.1% in the test with HOP-62 NSCLC; 86.3% in the test on HOP-92 NSCLC; 91.7% in the test on NCI-H522 lung; 67.9% in the test with A549/ATCC NSCLC. Also, the growth was 96.5% in the test with 786-0 renal; 97.8% in the test with COLO 205 colon; 99.3% in the test on DU-145 prostate; 98.8% in the test on K-562 leukemia; 105% in the test with MALME-3M melanoma; 105% in the test with MDA-MB-231 breast. In addition, the growth in the test on RXF 393 renal is 101%; in the test with SF-268 CNS, 105%; in the test with SF-295 CNS it was 102%; in the test with SF-539 CNS it was 100%; with UACC-257 melanoma, 73.3%; in the test on M14 melanoma it was 90.1%.
On to `CCC1CCC(=O)O1` (stereo unspecified), for which the growth with NCI-H23 lung is 110% and 111%; with NCI-H226 lung it was 97.4% and 110%; in the test on HOP-62 NSCLC it was 96.9% and 115%; in the test with HOP-92 NSCLC, 123%; in the test on NCI-H522 lung, 85.1% and 105%; with A549/ATCC NSCLC, 112% and 105%. The growth in the test on 786-0 renal is 98.1% and 107%; in the test on COLO 205 colon it was 104% and 125%; in the test on DU-145 prostate it was 112% and 116%; with K-562 leukemia, 110% and 119%; with MALME-3M melanoma it was 98.2% and 116%; in the test with MDA-MB-231 breast, 106% and 112%. Also, the growth in the test with RXF 393 renal is 101% and 124%; in the test with SF-268 CNS, 106% and 110%; in the test with SF-295 CNS it was 119%; in the test with SF-539 CNS it was 98.7% and 106%; in the test on UACC-257 melanoma it was 105%; in the test on M14 melanoma, 107% and 114%.
As for `N#CCC(=O)c1ccccc1`, the growth is 97.7% with NCI-H23 lung; 97.9% with NCI-H226 lung; 101% in the test with HOP-62 NSCLC; 96.9% in the test on NCI-H460 lung; 86.8% in the test on HOP-92 NSCLC; 102% in the test with NCI-H522 lung. Also, the growth in the test with 786-0 renal was 107%; in the test with COLO 205 colon, 101%; in the test on DU-145 prostate, 98.5%; in the test with K-562 leukemia it was 84.5%; in the test on MALME-3M melanoma it was 102%; in the test with MDA-MB-231 breast, 104%. Besides, the growth is 108% in the test with RXF 393 renal; 94.1% with SF-268 CNS; 101% in the test with SF-295 CNS; 111% with SF-539 CNS; 111% in the test with M14 melanoma.
Take `CC[C@H](C)[C@H](NC(=O)[C@H]1CCCCN1C)C(=O)N(C)[C@H](C[C@@H](OC(C)=O)c1cccc(C(=O)N[C@@H](Cc2ccccc2)C[C@H](C)C(=O)OC)n1)C(C)C`: the growth in the test on NCI-H23 lung was 22.4%; in the test with NCI-H226 lung, 23.3%; in the test on HOP-62 NSCLC, 3.61% (active); in the test with NCI-H460 lung it was 7.06% (active); in the test with HOP-92 NSCLC, -0.87% (active); in the test on NCI-H522 lung it was -11.6% (active). Moreover, the growth in the test with A549/ATCC NSCLC is 10.5%; with 786-0 renal it was 14.5%; in the test on COLO 205 colon, -71.6% (active); in the test on DU-145 prostate, 2.8% (active); in the test with K-562 leukemia, 5.5% (active); in the test on MALME-3M melanoma, 66.7%. The growth was 2.42% (active) in the test with MDA-MB-231 breast; 13.1% in the test with RXF 393 renal; 13.9% in the test with SF-268 CNS; 2.21% (active) with SF-295 CNS; -14% (active) in the test with SF-539 CNS; 47.6% in the test with UACC-257 melanoma. Besides, the growth in the test with M14 melanoma was -8.11% (active).
Take `COc1cc(C=C2C(=O)NC(=O)NC2=O)ccc1O`: the growth in the test on NCI-H23 lung was 98.1%; with NCI-H226 lung, 96.1%; in the test with HOP-62 NSCLC, 100%; in the test on NCI-H460 lung, 108%; in the test on HOP-92 NSCLC, 113%; with NCI-H522 lung, 96.9%. The growth with A549/ATCC NSCLC is 102%; in the test with 786-0 renal it was 99.7%; in the test with COLO 205 colon, 109%; with DU-145 prostate, 124%; with K-562 leukemia, 109%; in the test with MALME-3M melanoma, 136%. Besides, the growth in the test with MDA-MB-231 breast was 96.5%; with RXF 393 renal, 84.4%; in the test with SF-268 CNS, 106%; in the test on SF-295 CNS, 101%; in the test on SF-539 CNS, 101%; with UACC-257 melanoma it was 87.6%. For the same compound, the growth in the test on M14 melanoma was 101%.
Turning to `Nc1ccc(S(=O)(=O)F)cc1`, the growth in the test with NCI-H23 lung was 108%; with HOP-62 NSCLC it was 109%; in the test with NCI-H460 lung it was 111%; with HOP-92 NSCLC, 110%; with NCI-H522 lung it was 96.1%; in the test with A549/ATCC NSCLC it was 102%. For the same compound, the growth in the test with 786-0 renal was 94.7%; in the test on COLO 205 colon it was 112%; in the test with DU-145 prostate, 107%; in the test with K-562 leukemia, 91.8%; in the test with MALME-3M melanoma, 95.2%; with MDA-MB-231 breast, 117%. In addition, the growth was 100% in the test with RXF 393 renal; 99.8% in the test with SF-268 CNS; 102% in the test with SF-295 CNS; 103% in the test on SF-539 CNS; 110% with UACC-257 melanoma; 107% in the test with M14 melanoma.
On to `COC(=O)C1=CO[C@@H](C)[C@@H]2CN3CCc4c([nH]c5cc(OC)ccc45)[C@@H]3C[C@H]12`, for which the growth is 95.9% in the test with NCI-H23 lung; 94.5% in the test on NCI-H226 lung; 113% in the test with HOP-62 NSCLC; 99.7% in the test with NCI-H460 lung; 78% in the test with HOP-92 NSCLC; 95.8% in the test on A549/ATCC NSCLC. In addition, the growth was 108% with 786-0 renal; 101% in the test on COLO 205 colon; 104% in the test with DU-145 prostate; 97.6% in the test with K-562 leukemia; 97.2% with MDA-MB-231 breast; 115% in the test on RXF 393 renal. Also, the growth was 98.6% in the test on SF-268 CNS; 117% in the test on SF-295 CNS; 104% in the test with SF-539 CNS; 95.7% with UACC-257 melanoma; 103% in the test with M14 melanoma.

(Values after PubChem BioAssay (NCI).)
